Holding throughout (experiment): NCI-60 one-dose screen, 48 h (100 = growth as untreated, 0 = no growth, -100 = all killed)
For assay [1], the system named is DU-145 prostate. As to conditions: 10 µM unless noted.
In assay [2] the test system is MALME-3M melanoma. The conditions noted are these: 10 µM unless noted.
In assay [3] the test system is MDA-MB-231 breast. As to conditions: 10 µM unless noted.
The subject of assay [4] is RXF 393 renal. The conditions noted are these: 10 µM unless noted.
In assay [5] the test system is SF-268 CNS. As to conditions: 10 µM unless noted.
In assay [6] the test system is SF-295 CNS. As to conditions: 10 µM unless noted.
The subject of assay [7] is SF-539 CNS. As to conditions: 10 µM unless noted.
In assay [8] the test system is UACC-257 melanoma. The conditions noted are these: 10 µM unless noted.
Assay [9] deals with M14 melanoma. The conditions noted are these: 10 µM unless noted.
Assay [10] relates to HCT-15 colon. The conditions noted are these: 10 µM unless noted.
Assay [11] relates to HT29 colon. The conditions noted are these: 10 µM unless noted.
The test system of assay [12] is SNB-75 CNS. The conditions noted are these: 10 µM unless noted.
In assay [13] the test system is SNB-19 CNS. The conditions noted are these: 10 µM unless noted.
Assay [14] concerns U251 CNS. As to conditions: 10 µM unless noted.
Assay [15] has as its system PC-3 prostate. The conditions noted are these: 10 µM unless noted.
Assay [16] relates to UACC-62 melanoma. As to conditions: 10 µM unless noted.
The test system of assay [17] is LOX IMVI melanoma. The conditions noted are these: 10 µM.
Assay [18] has as its system SK-MEL-28 melanoma. As to conditions: 10 µM unless noted.

Compounds without any hit were thinned out: in the full panel of roughly 83,000, 20% have a hit.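 Growth was measured after 48 h exposure to one concentration of compound in 96-well plates. Values under 10 count as active.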 A number with no mark means an inactive call. The source made the active and inactive calls.

Regarding `O=C(Cn1c(/C=C/c2cccc([N+](=O)[O-])c2)nc2ccccc2c1=O)Nc1ccccc1`, the growth is 69.4% in assay [1]; 75.1% in [2]; 33.8% in assay [3]; 55.5% in assay [4]; 78.5% in assay [5]; 68.5% in [6]. The growth in assay [7] is 8.73% (active); in assay [8] it was 104%; in assay [9], 70.6%; in assay [10] it was 66.2%; in [11], 71.1%; in assay [12], 70.1%. The growth is 81.3% in [13]; 11.8% in assay [14]; 78.4% in [15]; 50.9% in [16]; 33% in assay [17]; 85.4% in [18].

As for `Cc1ccc(-c2nnc3ccc(N/N=C/c4ccccc4)nn23)cc1`, the growth in assay [1] is 75.9%; in [2], 95.6%; in assay [3], 80.1%; in [4] it was 94.3%; in [5], 57.8%; in assay [6], 52.3%. The growth in assay [7] was 80.8%; in [8], 103%; in [9] it was 67.3%; in [10] it was 69.2%; in [11], 118%; in assay [12], -17% (active). Besides, the growth was 86.6% in [13]; 75.1% in assay [14]; 89.3% in assay [15]; 98.4% in [16]; 47.5% in assay [17]; 95.7% in assay [18].

As to `COc1ccc(C(=O)/C=C/c2cccc(Br)c2)cc1S(N)(=O)=O`, the growth in assay [1] was -37% (active); in assay [2], -33.5% (active); in assay [3], -65.5% (active); in assay [4], -80.3% (active); in assay [5], -39.4% (active); in assay [6], -81.2% (active). For the same compound, the growth was -95.7% (active) in assay [7]; -80% (active) in assay [8]; -93% (active) in assay [9]; -69.7% (active) in assay [10]; -56.4% (active) in assay [11]; -17% (active) in assay [12]. Further, the growth was -42.8% (active) in assay [13]; -98.4% (active) in assay [14]; -34.6% (active) in [15]; -55.8% (active) in [16]; -91.7% (active) in assay [17]; -55.6% (active) in [18].

As to `COc1ccc(-c2nnc3ccc(N/N=C/c4ccc(C)cc4)nn23)cc1`, the growth in [1] was 39.1%; in assay [2], 91.3%; in [3] it was 65.4%; in assay [4] it was 62.2%; in assay [5], 59.1%; in [6] it was 56.9%. Further, the growth in assay [7] is 61.3%; in assay [8], 106%; in assay [9] it was 83.5%; in [10], 50%; in assay [11], 82.6%; in assay [12], -38.6% (active). For the same compound, the growth was 92.6% in assay [13]; 44.9% in assay [14]; 72.2% in [15]; 88.9% in assay [16]; 23.7% in [17]; 93.6% in assay [18].

As for `COc1ccc(C(=O)/C=C/c2ccccc2Br)cc1S(N)(=O)=O`, the growth is -31.7% (active) in assay [1]; 62.3% in assay [2]; -20.8% (active) in assay [3]; -70% (active) in assay [4]; 14.2% in assay [5]; -76.6% (active) in assay [6]. The growth in [7] was -74.9% (active); in assay [8], 15.5%; in assay [9] it was -11.7% (active); in [10] it was -91.5% (active); in assay [11] it was -17.2% (active); in assay [12], 34.1%. Moreover, the growth in assay [13] was 1.44% (active); in assay [14], -95.6% (active); in [15], 21%; in assay [16], 34.4%; in assay [17], -89.9% (active); in assay [18], -27.7% (active).

Take `NS(=O)(=O)c1ccc(-n2cc(-c3cccc(NC(=O)c4ccc(Cl)c(C(F)(F)F)c4)c3)nn2)cc1`: the growth was 18.3% in assay [1]; 39.9% in [2]; -5.26% (active) in assay [3]; 29.4% in assay [5]; 7.53% (active) in [6]; -38.8% (active) in [7]. The growth in assay [8] was 39.1%; in assay [9] it was 16.2%; in assay [10], 41.6%; in assay [11], 9.41% (active); in assay [12] it was 5.75% (active); in assay [13], 32.3%. Besides, the growth in [14] was -54.8% (active); in [15], 17.7%; in assay [16], 35%; in assay [17] it was -33.3% (active); in assay [18], -14.5% (active).

Turning to `N#Cc1c(NCc2ccccc2)n[nH]c1Nc1ccccc1`, the growth is 92.7% in [1]; 21.9% in [2]; 66.3% in assay [3]; 60.7% in assay [4]; 54.8% in [5]; 49.5% in assay [6]. In addition, the growth in [7] is 75.9%; in [8], 50.9%; in assay [9], 41.1%; in [10] it was 42.4%; in assay [11] it was 84.3%; in assay [12], 57.4%. Further, the growth in assay [13] is 54.8%; in [14] it was 45.9%; in assay [15] it was 40.1%; in assay [16] it was 64.9%; in assay [17], 58.4%; in [18], 79.1%.

Turning to `NS(=O)(=O)c1ccc(-n2cc(-c3cccc(NC(=O)c4cc(N5CCOCC5)cc(C(F)(F)F)c4)c3)nn2)cc1`, the growth in assay [1] was 83%; in assay [2], 54.1%; in assay [3], 37.4%; in assay [5] it was 41.1%; in assay [6], 54%; in [7] it was 19.3%. The growth in assay [8] is 66.3%; in assay [9], 78.8%; in [10] it was 105%; in assay [11], 103%; in [12], 33.1%; in assay [13], 40.8%. The growth was 7.62% (active) in [14]; 70.6% in [15]; 41.1% in assay [16]; 46.8% in assay [17]; 36.9% in [18].

As to `NS(=O)(=O)c1ccc(-n2cc(-c3cccc(NC(=O)c4cc(Cl)cc(Cl)c4)c3)nn2)cc1`, the growth is 74.6% in [1]; 77.6% in assay [2]; 54.1% in assay [3]; 87.9% in assay [4]; 43.1% in assay [5]; 75.6% in [6]. The growth in [7] is 70.1%; in assay [8], 83.2%; in assay [9] it was 52.4%; in assay [10], 94.7%; in assay [11], 32.1%; in assay [13] it was 68.6%. Further, the growth is -45.9% (active) in assay [14]; 69.7% in [15]; 69.6% in assay [16]; 2.52% (active) in [17]; 45.3% in assay [18].

For the origin of these results see PubChem BioAssay (NCI).
